According to PubChem BioAssay (Tox21):
Inconclusive results are not listed. Calls of active or inactive are those of the source. Unless noted, the call rests on the fitted dose curve; in most records, active means well fitted curve in the direction sought with a large enough effect in the repeat runs; inconclusive means weak or mixed curves; inactive means no such curve, though single readings can be large; an effect the other way counts as inactive or inconclusive.

What was measured:
[1] = qHTS assay to identify small molecule agonists of the peroxisome proliferator-activated receptor delta (PPARd) signaling pathway - cell viability counter screen (AID 743211); further: nearly all actives have a fitted effect of over 55% in size
How it was run: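 In the same wells used for beta-lactamase reporter measurement, cytotoxicity is scored by CellTiter-Glo. HEK293H PPARd-bla cells receive compound for 17 h at 37C following a 5 h settling period.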

[2] = target: Peroxisome proliferator-activated receptor delta (Homo sapiens) (UniProt Q03181); experiment: qHTS assay to identify small molecule agonists of the peroxisome proliferator-activated receptor delta (PPARd) signaling pathway (AID 743212; calls by dose curve)
Peroxisome proliferator-activated receptor delta (Homo sapiens), sequence (Q03181 whole entry, looked up): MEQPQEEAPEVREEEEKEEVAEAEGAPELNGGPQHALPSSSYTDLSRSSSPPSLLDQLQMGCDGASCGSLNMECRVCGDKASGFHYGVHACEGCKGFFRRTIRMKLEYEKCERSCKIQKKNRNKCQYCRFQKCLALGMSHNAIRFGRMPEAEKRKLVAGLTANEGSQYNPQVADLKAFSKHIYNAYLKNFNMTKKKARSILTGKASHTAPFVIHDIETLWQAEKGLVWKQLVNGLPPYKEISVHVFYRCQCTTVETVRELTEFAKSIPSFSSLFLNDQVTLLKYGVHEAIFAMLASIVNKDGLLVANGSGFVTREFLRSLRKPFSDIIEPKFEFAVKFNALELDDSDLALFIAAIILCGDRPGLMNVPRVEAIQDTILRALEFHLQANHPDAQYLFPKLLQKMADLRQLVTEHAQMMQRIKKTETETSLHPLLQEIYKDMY
How it was run: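 HEK293H PPARd-bla cells; 5 h preincubation 37 C/5% CO2; compound (DMSO) 37 C; LiveBLAzer B/G FRET substrate 2 h RT; fluorescence intensity.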

[3] = qHTS assay to identify small molecule antagonists of the peroxisome proliferator-activated receptor delta (PPARd) signaling pathway - cell viability counter screen (AID 743213); further: nearly all actives have a fitted effect of over 50% in size
How it was run: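 PPARd-bla HEK293H cells were treated with compounds plus agonist L165041 (300 nM final) for 17 h at 37 C. Viability was then read in the same wells by CellTiter-Glo luminescence after 30 min at room temperature.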

[4] = target: Peroxisome proliferator-activated receptor delta (Homo sapiens) (UniProt Q03181); experiment: qHTS assay to identify small molecule antagonists of the peroxisome proliferator-activated receptor delta (PPARd) signaling pathway (AID 743215; active means well fitted inhibition curve with a large enough effect in the signal ratio in the repeat runs, not every such curve was filed as active; the % refers to the signal ratio;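 further: cells stimulated with agonist L165041 at 300 nM final during compound exposure; series mostly up to about 62 µM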)
How it was run: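 Inhibition of L165041-driven (300 nM final) PPARd signaling is scored in HEK293H UAS-bla cells. Exposure lasts 17 h at 37 C; beta-lactamase activity is then read by FRET substrate fluorescence after 2 h at room temperature.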

[5] = target: Bile acid receptor (Homo sapiens) (UniProt Q96RI1); experiment: qHTS assay to identify small molecule antagonists of the farnesoid-X-receptor (FXR) signaling pathway (AID 743217; active means well fitted inhibition curve with a large enough effect in the signal ratio in the repeat runs, not every such curve was filed as active; the % refers to the signal ratio)
Bile acid receptor (Homo sapiens), sequence (Q96RI1 whole entry, looked up): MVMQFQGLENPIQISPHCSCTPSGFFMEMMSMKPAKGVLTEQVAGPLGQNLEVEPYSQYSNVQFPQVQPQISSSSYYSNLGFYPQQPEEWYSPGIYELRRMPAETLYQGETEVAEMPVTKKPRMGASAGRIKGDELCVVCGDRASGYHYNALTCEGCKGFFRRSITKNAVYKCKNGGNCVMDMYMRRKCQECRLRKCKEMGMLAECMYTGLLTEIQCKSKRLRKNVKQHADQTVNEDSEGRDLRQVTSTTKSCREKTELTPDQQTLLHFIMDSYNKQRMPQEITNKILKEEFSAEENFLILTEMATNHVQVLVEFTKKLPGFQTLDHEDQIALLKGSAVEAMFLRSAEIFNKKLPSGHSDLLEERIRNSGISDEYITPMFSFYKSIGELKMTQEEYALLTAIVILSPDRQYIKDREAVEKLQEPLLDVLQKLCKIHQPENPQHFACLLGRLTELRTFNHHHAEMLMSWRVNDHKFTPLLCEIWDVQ
How it was run: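 Antagonist mode against 50 uM (final) chenodeoxycholic acid stimulation in FXR-bla HEK 293T cells, 16 h at 37 °C. Inhibition detected as reduced beta-lactamase activity via LiveBLAzer B/G FRET fluorescence after 2 h at room temperature.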

[6] = target: Bile acid receptor (Homo sapiens) (UniProt Q96RI1); experiment: qHTS assay to identify small molecule agonists of the farnesoid-X-receptor (FXR) signaling pathway (AID 743220; active means well fitted activation curve with a large enough effect in the signal ratio in the repeat runs, not every such curve was filed as active; the % refers to the signal ratio)
How it was run: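 Beta-lactamase reporter under UAS control in GeneBLAzer FXR HEK 293T cells (5000/well) measured with LiveBLAzer FRET substrate after 2 h at room temperature. Compound exposure lasted 16 h at 37C.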

[7] = qHTS assay to identify small molecule antagonists of the farnesoid-X-receptor (FXR) signaling pathway - cell viability counter screen (AID 743221; active means well fitted cell-killing curve with a large enough effect in the repeat runs, not every such curve was filed as active; further: nearly all actives have a fitted effect of over 50% in size)
How it was run: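 Here viability was scored by luminescence after CellTiter-Glo addition to wells already read for beta-lactamase. Prior treatment: compound plus CDCA (50 uM final), 16 h, 37 C, HEK 293T FXR-bla cells.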

[8] = qHTS assay to identify small molecule agonists of the NFkB signaling pathway (AID 1159509; active means well fitted curve in the direction sought with a large enough effect in the signal ratio in the repeat runs, not every such curve was filed as active; the % refers to the signal ratio; further: series mostly up to about 61 µM)
How it was run: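 ME-180 NFkB-bla, 2,000 cells/well, overnight plating; cpd pinned in DMSO, 5 h 37 C; B/G FRET substrate 1.5 h RT; ex 405, em 460/530 nm.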

[9] = qHTS assay to identify small molecule agonists of the NFkB signaling pathway - cell viability counter screen (AID 1159515; calls by dose curve; further: series mostly up to about 61 µM; nearly all actives have a fitted effect of over 55% in size)
How it was run: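 Multiplexed viability readout: after the 5 hr compound exposure and 1.5 hr FRET substrate step, CellTiter-Glo reagent went into the same NFkB-bla ME-180 wells; ATP luminescence was measured after 30 min at room temperature.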

[10] = qHTS assay to identify small molecule agonists of the endoplasmic reticulum stress response signaling pathway (AID 1159516; active means well fitted activation curve with a large enough effect in the signal ratio in the repeat runs, not every such curve was filed as active; the % refers to the signal ratio)
How it was run: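 Tox21 10K library screened in quantitative HTS format on ESRE-bla HeLa cells, a beta-lactamase reporter under ER stress response element control; 5 hr treatment, FRET read.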

[11] = qHTS assay to identify small molecule agonists of the endoplasmic reticulum stress response signaling pathway - cell viability counter screen (AID 1159517; calls by dose curve; further: series mostly up to about 61 µM; nearly all actives have a fitted effect of over 50% in size)
How it was run: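 HeLa cells carrying an ESRE-driven beta-lactamase reporter receive compound for 5 hr at 37 C. Cell viability is then gauged with CellTiter-Glo by luminescence, 30 min at room temperature.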

[12] = qHTS assay to identify small molecule antagonists of the retinoid-related orphan receptor gamma (ROR-gamma) signaling pathway - cell viability counter screen (AID 1159520); further: nearly all actives have a fitted effect of over 50% in size
How it was run: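 Cytotoxicity was read from cellular ATP (CellTiter-Glo luminescence) after 16 hr at 37 C with 1 uM doxycycline induction. The inducer was added 2 hr after compound transfer to Tet-on ROR gamma CHO cells.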

[13] = target: Nuclear receptor ROR-gamma (Homo sapiens) (UniProt P51449); experiment: qHTS assay to identify small molecule antagonists of the retinoid-related orphan receptor gamma (ROR-gamma) signaling pathway (AID 1159521)
How it was run: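 Test compounds were applied to Tet-on RORγ CHO cells 2 h ahead of doxycycline hyclate (1 uM final). Luciferase reporter activity was quantified by luminescence after 16 h at 37 C and 5% CO2.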

[14] = qHTS assay to identify small molecule agonists of the AP-1 signaling pathway - cell viability counter screen (AID 1159525; calls by dose curve; further: nearly all actives have a fitted effect of over 55% in size)
How it was run: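 Luminescent ATP readout (Cell Titer Glo, 30 min RT), normalised to DMSO and tetra n-octyl ammonium bromide controls. Cells were ME-180 AP-1-bla in 0.5% dialyzed FBS Opti-MEM, with a 5 h, 37 °C compound exposure.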

[15] = qHTS assay to identify small molecule agonists of the AP-1 signaling pathway (AID 1159526; calls by dose curve)
[16] = qHTS assay to identify small molecule agonists of the farnesoid-X-receptor (FXR) signaling pathway - cell viability counter screen (AID 743218); further: nearly all actives have a fitted effect of over 45% in size
How it was run: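 Cytotoxicity counter-screen run in parallel, same wells: FXR-UAS-bla HEK 293T cells dosed 16 h at 37 C, viability read by CellTiter-Glo luminescence after 30 min at room temperature.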

[17] = target: Vitamin D3 receptor (Homo sapiens) (UniProt P11473); experiment: qHTS assay to identify small molecule agonists of the vitamin D receptor (VDR) signaling pathway (AID 743222; calls by dose curve)
Vitamin D3 receptor (Homo sapiens), sequence (P11473 whole entry, looked up): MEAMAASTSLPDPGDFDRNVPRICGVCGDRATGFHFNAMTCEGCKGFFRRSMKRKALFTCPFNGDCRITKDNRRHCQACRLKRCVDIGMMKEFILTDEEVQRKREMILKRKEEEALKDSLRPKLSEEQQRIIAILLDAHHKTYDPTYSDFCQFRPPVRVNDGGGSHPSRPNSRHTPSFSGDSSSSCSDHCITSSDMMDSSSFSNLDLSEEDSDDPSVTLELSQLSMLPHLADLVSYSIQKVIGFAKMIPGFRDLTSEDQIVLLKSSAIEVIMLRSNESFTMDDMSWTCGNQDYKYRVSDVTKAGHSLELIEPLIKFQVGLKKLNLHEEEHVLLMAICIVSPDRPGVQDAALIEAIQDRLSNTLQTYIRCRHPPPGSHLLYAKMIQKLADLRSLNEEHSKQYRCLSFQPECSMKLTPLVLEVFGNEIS
How it was run: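 Quantitative HTS agonist-mode screen: compounds in DMSO were pin-transferred onto VDR-bla cells and incubated 16 h at 37C, 5% CO2. Reporter activity was detected with LiveBLAzer B/G FRET substrate after 2 h at room temperature.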

[18] = qHTS assay to identify small molecule antagonists of the vitamin D receptor (VDR) signaling pathway - cell viability counter screen (AID 743225); further: nearly all actives have a fitted effect of over 50% in size
How it was run: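 Compounds were pinned onto VDR-bla HEK 293T cells together with 1-alpha,25-dihydroxyvitamin D3 at 3 nM final. After 16 h at 37C and 5% CO2 plus the reporter readout, cell viability was measured by CellTiter-Glo luminescence (30 min, room temperature).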

[19] = target: Vitamin D3 receptor (Homo sapiens) (UniProt P11473); experiment: qHTS assay to identify small molecule antagonists of the vitamin D receptor (VDR) signaling pathway (AID 743223; active means well fitted inhibition curve with a large enough effect in the signal ratio in the repeat runs, not every such curve was filed as active; the % refers to the signal ratio)
How it was run: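 Inhibition of agonist-driven VDR signalling is scored in VDR-bla cells: 3 nM final 1alpha,25-dihydroxyvitamin D3 plus compound, 16 h at 37C, then beta-lactamase detection by FRET substrate fluorescence after 2 h.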

[20] = qHTS assay to identify small molecule agonists of the vitamin D receptor (VDR) signaling pathway - cell viability counter screen (AID 743224)
How it was run: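 Viability is measured in the same wells as the VDR-bla reporter assay: after 16 h compound treatment and 2 h substrate loading, CellTiter-Glo is added and luminescence read 30 min later.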

Measured: Potency

CCCCCCI
not listed: [16] | [17] | [18] | [19] | [20]
inactive: all other assays above

CCC/C(=N\OCC)C1=C(O)CC(CC(C)SCC)CC1=O (stereo not given)
not listed: [4] | [5] | [6] | [19] | [20]
inactive: all other assays above

CC(C)NCC(O)c1ccc(N)c(C#N)c1 (stereo not given)
not listed: [6] | [16] | [17] | [19] | [20]
inactive: all other assays above

O=[N+]([O-])c1cccc2c([N+](=O)[O-])cccc12
not listed: [5] | [6] | [17] | [19] | [20]
inactive: all other assays above

CNC(=O)Oc1cccc(C(C)C)c1
not listed: [2] | [4] | [5] | [6]
inactive: all other assays above

Cc1cccc(C#N)c1
not listed: [2] | [19]
inactive: all other assays above

NC1=NC(=O)C(c2ccccc2)O1 (stereo not given)
not listed: [1] | [19]
inactive: all other assays above

COc1cc(OC)nc(NC(=O)NS(=O)(=O)c2ncccc2OCC(F)(F)F)n1
not listed: [3] | [17]
inactive: all other assays above

CCS(=O)(=O)C(C)(C)S(=O)(=O)CC
not listed: [2] | [4] | [16]
inactive: all other assays above

NC(=O)c1cc([N+](=O)[O-])cc([N+](=O)[O-])c1
not listed: [3] | [5] | [6] | [17]
inactive: all other assays above

COc1cc(OC)nc(Oc2cccc(Oc3nc(OC)cc(OC)n3)c2C(=O)O)n1
not listed: [3] | [5] | [17] | [18] | [20]
inactive: all other assays above

COc1cc(OC)nc(NC(=O)NS(=O)(=O)c2ncccc2C(=O)N(C)C)n1
not listed: [3] | [5] | [6]
inactive: all other assays above

CCOP(=S)(OCC)Oc1ncn(-c2ccccc2)n1
not listed: [2] | [3] | [4] | [16]
inactive: all other assays above

CCCCC(=O)Cl
not listed: [3] | [17] | [19]
inactive: all other assays above

ClCCOCOCCCl
not listed: [2] | [4] | [17]
inactive: all other assays above

[As]#[In]
not listed: [2] | [4] | [5] | [6] | [17] | [19]
inactive: all other assays above

CCCSC(=O)N(CCC)CCC
not listed: [1] | [5] | [6] | [19]
inactive: all other assays above
